Measurements published in PubChem BioAssay AID1159580 (chemical genetic matrix, 2015).
Out of some 5,500 compounds screened, about 2,000 (36%) were called active. Inconclusive results (about 18%) are left out. Cut-off read from the data, not from the text of the source: active = normalized growth mostly below about 0.91 (no sharp cut-off); inconclusive = no clear call, values can overlap the other calls; inactive = mostly above about 0.92. The list shows a part of the results.

Test: chemical genetic growth profiling, strain panel (AID 1159580);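 note: tested at 20 µM; growth read once vehicle control cultures reached saturation at 30 °C; 1 = growth at the plate median or of vehicle wells; lower values mean less growth of the strain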
Conditions: growth OD

Measured: normalized growth

COc1c(C)c2c(c(C)c1Cl)Oc1c(Cl)c(OC)c(Cl)c(C)c1C(=O)O2
inactive: S. cerevisiae deletion strains, locus YAL013W, strain DEP1, hits give low values 0.992 | S. cerevisiae deletion strains, locus YBR021W, strain FUR4, hits give low values 1.05 | S. cerevisiae deletion strains, locus YBR229C, strain ROT2, hits give low values 1.01 | S. cerevisiae deletion strains, locus YCL029C, strain bik1, hits give low values 1.02 | S. cerevisiae deletion strains, locus YDL035C, strain GPR1, hits give low values 1.01 | S. cerevisiae deletion strains, locus YDL074C, strain BRE1, hits give low values 1 | S. cerevisiae deletion strains, locus YDL101C, strain DUN1, hits give low values 1.01 | S. cerevisiae deletion strains, locus YDL134C, strain PPH21, hits give low values 1.01 | S. cerevisiae deletion strains, locus YDL185W, strain tfp1, hits give low values 1.02 | S. cerevisiae deletion strains, locus YDL192W, strain arf1, hits give low values 1.02 | S. cerevisiae deletion strains, locus YDR101C, strain arx1, hits give low values 1.01 | S. cerevisiae deletion strains, locus YDR150W, strain NUM1, hits give low values 1.02 | S. cerevisiae deletion strains, locus YDR162C, strain NBP2, hits give low values 0.987 | S. cerevisiae deletion strains, locus YDR318W, strain mcm21, hits give low values 1.03 | S. cerevisiae deletion strains, locus YDR388W, hits give low values 1.01 | S. cerevisiae deletion strains, locus YDR502C, strain sam2, hits give low values 1.01 | S. cerevisiae deletion strains, locus YEL061C, strain CIN8, hits give low values 1.01 | S. cerevisiae deletion strains, locus YER110C, hits give low values 1.02 | S. cerevisiae deletion strains, locus YER155C, strain BEM2, hits give low values 1.01 | S. cerevisiae deletion strains, locus YER167W, strain BCK2, hits give low values 1.03 | S. cerevisiae deletion strains, locus YGL078C, strain dbp3, hits give low values 1.01 | S. cerevisiae deletion strains, locus YGL086W, strain mad1, hits give low values 1.02 | S. cerevisiae deletion strains, locus YGL248W, strain PDE1, hits give low values 1.02 | S. cerevisiae deletion strains, locus YGR078C, strain PAC10, hits give low values 1.01 | S. cerevisiae deletion strains, locus YGR135W, strain pre9, hits give low values 1 | S. cerevisiae deletion strains, locus YGR229C, strain SMI1, hits give low values 0.991 | S. cerevisiae deletion strains, locus YGR252W, strain gcn5, hits give low values 1.05 | S. cerevisiae deletion strains, locus YHR030C, strain SLT2, hits give low values 1.02 | S. cerevisiae deletion strains, locus YHR079C, strain IRE1 (second series), hits give low values 1.03 | S. cerevisiae deletion strains, locus YHR094C, strain hxt1, hits give low values 1.01 | S. cerevisiae deletion strains, locus YHR129C, strain ARP1, hits give low values 1.02 | S. cerevisiae deletion strains, locus YHR200W, strain rpn10, hits give low values 1.02 | S. cerevisiae deletion strains, locus YIL066C, strain RNR3, hits give low values 1 | S. cerevisiae deletion strains, locus YIL073C, strain SPO22, hits give low values 1.08 | S. cerevisiae deletion strains, locus YIL125W, strain kgd1, hits give low values 1.02 | S. cerevisiae deletion strains, locus YIR030C, strain dcg1, hits give low values 1.01 | S. cerevisiae deletion strains, locus YJL095W, strain BCK1, hits give low values 1.02 | S. cerevisiae deletion strains, locus YJL134W, strain LCB3, hits give low values 1.01 | S. cerevisiae deletion strains, locus YJL168C, strain set2, hits give low values 1.01 | S. cerevisiae deletion strains, locus YJL187C, strain SWE1 (second series), hits give low values 1.01 | S. cerevisiae deletion strains, locus YJR043C, strain POL32, hits give low values 1.04 | S. cerevisiae deletion strains, locus YJR075W, strain HOC1, hits give low values 1.01 | S. cerevisiae deletion strains, locus YKL009W, strain mrt4, hits give low values 1.03 | S. cerevisiae deletion strains, locus YKL068W, hits give low values 1.01 | S. cerevisiae deletion strains, locus YKL085W, strain MDH1 (second series), hits give low values 1.02 | S. cerevisiae deletion strains, locus YKL085W, strain MDH1, hits give low values 1.02 | S. cerevisiae deletion strains, locus YKL190W, strain CNB1, hits give low values 1.01 | S. cerevisiae deletion strains, locus YKR001C, strain vps1, hits give low values 1.03 | S. cerevisiae deletion strains, locus YLR039C, strain RIC1, hits give low values 1.06 | S. cerevisiae deletion strains, locus YLR058C, strain SHM2, hits give low values 1.02 | S. cerevisiae deletion strains, locus YLR102C, strain apc9, hits give low values 1.01 | S. cerevisiae deletion strains, locus YLR262C, strain YPT6, hits give low values 1.02 | S. cerevisiae deletion strains, locus YLR268W, strain sec22, hits give low values 0.997 | S. cerevisiae deletion strains, locus YLR330W, strain CHS5, hits give low values 1.02 | S. cerevisiae deletion strains, locus YLR342W, strain FKS1 (second series), hits give low values 1.08 | S. cerevisiae deletion strains, locus YLR371W, strain rom2, hits give low values 1.02 | S. cerevisiae deletion strains, locus YLR418C, strain cdc73, hits give low values 0.989 | S. cerevisiae deletion strains, locus YML016C, strain PPZ1, hits give low values 1.01 | S. cerevisiae deletion strains, locus YML032C, strain rad52, hits give low values 1.03 | S. cerevisiae deletion strains, locus YML124C, strain tub3, hits give low values 1.01 | S. cerevisiae deletion strains, locus YMR078C, strain ctf18, hits give low values 1.02 | S. cerevisiae deletion strains, locus YMR223W, strain ubp8, hits give low values 1.03 | S. cerevisiae deletion strains, locus YMR263W, strain SAP30, hits give low values 1.01 | S. cerevisiae deletion strains, locus YMR307W, strain GAS1, hits give low values 1.06 | S. cerevisiae deletion strains, locus YNL067W, strain RPL9B, hits give low values 1.01 | S. cerevisiae deletion strains, locus YNL128W, strain TEP1, hits give low values 0.967 | S. cerevisiae deletion strains, locus YNL153C, strain GIM3, hits give low values 1 | S. cerevisiae deletion strains, locus YNL233W, strain BNI4, hits give low values 1.02 | S. cerevisiae deletion strains, locus YNL250W, strain rad50, hits give low values 1.01 | S. cerevisiae deletion strains, locus YNL271C, strain bni1, hits give low values 1.01 | S. cerevisiae deletion strains, locus YNL298W, strain CLA4, hits give low values 1.03 | S. cerevisiae deletion strains, locus YNL307C, strain MCK1, hits give low values 1.03 | S. cerevisiae deletion strains, locus YNL322C, strain KRE1, hits give low values 1 | S. cerevisiae deletion strains, locus YNR052C, strain pop2, hits give low values 1.02 | S. cerevisiae deletion strains, locus YOL006C, strain TOP1, hits give low values 1.1 | S. cerevisiae deletion strains, locus YOL012C, strain htz1 0.785 | S. cerevisiae deletion strains, locus YOL147C, strain pex11, hits give low values 1.01 | S. cerevisiae deletion strains, locus YOR061W, strain CKA2, hits give low values 1.01 | S. cerevisiae deletion strains, locus YOR069W, strain VPS5, hits give low values 1.02 | S. cerevisiae deletion strains, locus YOR136W, strain idh2, hits give low values 1.02 | S. cerevisiae deletion strains, locus YOR144C, strain elg1, hits give low values 1.01 | S. cerevisiae deletion strains, locus YOR184W, strain ser1, hits give low values 1.05 | S. cerevisiae deletion strains, locus YOR316C, strain cot1, hits give low values 1.02 | S. cerevisiae deletion strains, locus YPL055C, strain LGE1, hits give low values 0.99 | S. cerevisiae deletion strains, locus YPL241C, strain CIN2, hits give low values 1 | S. cerevisiae deletion strains, locus YPR119W, strain clb2, hits give low values 1 | S. cerevisiae deletion strains, locus YPR141C, strain kar3, hits give low values 1.01 | S. cerevisiae deletion strains, locus YPR163C, strain tif3, hits give low values 1.03 | S. cerevisiae deletion strains, locus YPR167C, strain met16, hits give low values 1.01 | S. cerevisiae deletion strains, strain wtn01, hits give low values 1.01 | S. cerevisiae strains, strain wild type, hits give low values 1
